HTT ATP protect: protects HTT-Q103 PC12 cells, measured by ATP. Potency, µM (doses to about 56.4 µM), without a hit: cytoprotection (ATP increase), actives largely listed as activators. AID 1471. actives 0.14% (n = 230,000). PC12 HTT-Q103 induced, cytoprotection, ATP luminescence, 40 h; active = well fitted curve in the direction sought with a large enough effect; inconclusive = small, poorly fitted or top-dose-only effect, or another doubt; inactive = no such curve, though single readings can be large; an effect the other way counts as inactive or inconclusive; note: % of control where 0% means no effect; nearly all actives have a fitted effect of over 45% in size
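ATP quantification (ATPlite) reports survival of PC12 cells in which tebufenozide, 100 nM final, switches on Htt exon 1 with 103 glutamines linked to GFP; compounds are titrated.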
Lamin A splicing: modulators of lamin A splicing; HeLa LMNA splicing GFP/RFP minigene ratio, 48 h; Potency, µM (top dose mostly 46.1 µM), inactives show at the top dose ratio change, negative = inhibition, hits mostly inhibitors; actives 0.01% (n = 200,000); AID 1487; active = well fitted inhibition curve with a large enough effect in the signal ratio, with a control signal flat, not every such curve was filed as active; inconclusive = small, poorly fitted or top-dose-only effect, or effect the other way, or a change in a side signal; the % refers to the signal ratio; note: % is set by controls: 0 for no effect and ±100 for the full control effect
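Read-out is the ratio of GFP to DsRed2 object intensity, acquired by 488 nm laser-scanning cytometry on HeLa lamin A-EGFP minigene reporter cells. Compound incubation 48 hrs at 37 °C in Opti-MEM with 2% FBS; DMSO 0.5% final.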
HPGD inh: HPGD (human) dehydrogenase inhibition; purified HPGD, NADH fluorescence kinetic, PGE2 substrate; P15428; actives 4.3% (n = 150,000); AID 894; Potency, µM, without a hit: top-dose activity change, negative = inhibition, usual class: inhibitors; note: % is set by controls: 0 for no effect and ±100 for the full control effect
Target sequence (P15428 whole entry, looked up): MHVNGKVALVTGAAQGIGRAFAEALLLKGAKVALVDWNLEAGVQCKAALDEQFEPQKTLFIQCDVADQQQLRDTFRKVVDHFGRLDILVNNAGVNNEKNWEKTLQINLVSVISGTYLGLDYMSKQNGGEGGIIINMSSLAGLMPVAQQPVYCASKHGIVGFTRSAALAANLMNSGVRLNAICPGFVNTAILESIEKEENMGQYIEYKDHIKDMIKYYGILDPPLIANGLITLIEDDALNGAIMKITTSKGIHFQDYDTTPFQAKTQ
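20 nM HPGD preincubated 15 min at room temperature with compound in 50 mM Tris-HCl pH 8, 0.01% Tween 20. Started with 1 mM NAD+ and 30 uM prostaglandin E2; NADH fluorescence (360/450 nm) read 5 times over 30-s intervals, last minus first.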
ALDH1A1 block: inhibitors of human aldehyde dehydrogenase 1A1; P00352; Purified ALDH1A1, NADH fluorescence, propionaldehyde substrate; actives 7.3% (n = 220,000); Potency, µM (highest dose often 75.3 µM), for the others: at the highest dose activity, negative = inhibition, actives largely listed as inhibitors;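 note: plate controls were no enzyme wells and a reference inhibitor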
Target sequence (P00352 whole entry, looked up): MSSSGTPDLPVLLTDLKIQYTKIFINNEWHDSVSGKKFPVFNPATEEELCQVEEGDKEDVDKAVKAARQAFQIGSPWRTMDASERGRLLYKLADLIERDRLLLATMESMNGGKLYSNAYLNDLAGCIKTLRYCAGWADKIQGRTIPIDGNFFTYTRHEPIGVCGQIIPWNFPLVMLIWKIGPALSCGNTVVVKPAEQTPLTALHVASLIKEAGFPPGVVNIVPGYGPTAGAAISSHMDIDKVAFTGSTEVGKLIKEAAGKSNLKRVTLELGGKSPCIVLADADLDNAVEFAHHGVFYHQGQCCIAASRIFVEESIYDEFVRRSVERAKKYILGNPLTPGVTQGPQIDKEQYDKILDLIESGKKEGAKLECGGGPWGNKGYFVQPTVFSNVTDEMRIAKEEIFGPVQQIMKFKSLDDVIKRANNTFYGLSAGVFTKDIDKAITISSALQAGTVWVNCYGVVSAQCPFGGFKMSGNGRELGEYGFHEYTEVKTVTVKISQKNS
HTT aggregate: mutant huntingtin aggregation inhibition | PC12 HttQ103-GFP aggregates, Acumen cytometry, 40 h | Potency, µM (top dose mostly 46.1 µM), without a hit: at the highest dose activity change, negative = inhibition, hits mostly inhibitors | actives 1.1% (n = 220,000) | AID 1688; active = well fitted curve in the direction sought with a large enough effect; inconclusive = small, poorly fitted or top-dose-only effect, or another doubt; inactive = no such curve, though single readings can be large; an effect the other way counts as inactive or inconclusive; note: % is set by controls: 0 for no effect and ±100 for the full control effect; nearly all actives have a fitted effect of over 60% in size
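Quantitative HTS on tebufenozide-induced (100 nM) PC12 cells stably expressing polyQ103 Huntingtin exon 1–GFP. Reduction of bright GFP aggregates, detected by laser scanning cytometry after lysis, identified actives across the titration.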
* hit, by the source's call; ? = inconclusive; . = no result shown; [ ] = dose if it differs, or a comment. Hits are enriched below; roughly 8.8% of the tested compounds scored in any of these assays. Unless noted, calls come from the whole dose curve; as a rule, active = well fitted inhibition curve with a large enough effect (not every such curve was filed as active); inconclusive = small, poorly fitted or top-dose-only effect, or another doubt; inactive = no such curve, though single readings can be large or run the other way. Potency is the fitted concentration of half-maximal effect.

SMILES | HTT ATP protect | Lamin A splicing | HPGD inh | ALDH1A1 block | HTT aggregate
CCCCCc1c(C)nc(NCc2ccccc2)[nH]c1=O | -13%[0.074 µM] | ? | -20% | -3% | 32µM*
Cc1ccc(S(=O)(=O)N2C(=O)C(C)SC2=Nc2ccccc2)cc1 (configuration not stated) | 16%[10 µM] | 16% | -5% | ? | 6%
CCC(C)NC(=O)COc1ccc(S(=O)(=O)N2CCOCC2)cc1 (configuration not stated) | 9%[10 µM] | 5% | -7% | 5µM* | 28%
CCOC(=O)c1cnc(SC2CC(=O)N(c3ccc(OC)c(OC)c3)C2=O)nc1N (configuration not stated) | 6%[10 µM] | -1% | -13% | ? | 0%
O=C(O)C/C=C(/NC(=O)OCc1ccccc1)C(=O)OCc1ccccc1 | 7% | 8%[9.22 µM] | . | -8% | ?
Cc1ccc2c(c1)nnn2C1CCN(S(=O)(=O)c2ccc(C(=O)N3C(C)CCCC3C)cc2)CC1 (configuration not stated) | -65% | 11% | -9% | -3% | 13µM*
COc1ccc(CN2CCN(S(=O)(=O)c3ccc(C)cc3)CC2)cc1Br | 5% | -15% | -7% | 20µM* | -13%
COc1ccc(OCc2ccc(C(=O)O)cc2)cc1 | -28%[10 µM] | 7% | -7% | 12% | -7%
C=CCn1cc(/C=N/N2C(=O)C3C4C=CC(C4)C3C2=O)c2ccccc21 (configuration not stated) | -52% | 11%[46 µM] | . | 25µM* | 17%
CCCc1nc(SCc2cccnc2)c2c(=O)n(C)c(=O)n(C)c2n1 | 22% | 5% | -5% | ? | -13%
COc1ccc(S(=O)(=O)N(CCc2ccccc2)CC(=O)NCCCO)cc1 | -6% | 2% | -5% | 8.9µM* | 0%
CCn1c(C)nc2cc(C(N)=O)ccc21 | 3%[10 µM] | . | . | . | 6%[9.22 µM]
Cc1ccc(C(=O)Nc2ccc(Cc3ccncc3)cc2)cc1[N+](=O)[O-] | -49% | 3% | 1% | 5% | 13µM*
COc1cc(C=O)ccc1OCCOCCOc1cc(C)ccc1Cl | 0% | ? | . | 4% | 1%
CC(C)NC(=O)/C(=C/c1cn(-c2ccccc2)nc1-c1cccc([N+](=O)[O-])c1)NC(=O)c1ccccc1 | . | 12% | -5% | 14µM* | -11%
COc1cc(/C=N/N2C(=O)CSC2=S)cc(Br)c1O | -8% | 3%[46 µM] | . | ? | 14%
C/C(=N\NC(=S)NCc1ccccc1)c1ccco1 | 10%[10 µM] | . | . | 32µM* | -2%
O=C(CSc1nc2ccccc2n1S(=O)(=O)c1cccc([N+](=O)[O-])c1)NCCc1ccccc1 | . | -2% | ? | 6% | -3%
CC(c1ccncn1)N(C)Cc1nc(-c2ccc(C(F)(F)F)cc2)no1 (configuration not stated) | -26% | . | . | -85% | -10%
CCN(CC)S(=O)(=O)c1cccc(C(=O)/C=C2/N(C)c3ccccc3C2(C)C)c1 | 12%[10 µM] | -3% | -9% | -10% | 14%
COC(=O)c1c(C)[nH]c(C)c1-c1ccccc1Cl | -15% | ? | -22% | -13% | 8.9µM*
CCc1nc(OCC(=O)c2ccccc2)c(C#N)c2c1COC(C)(C)C2 | -52% | -4% | -13% | 6.3µM* | -19%
O=C(CNc1ccccc1)N/N=C/c1c[nH]c2ccccc12 | 14%[10 µM] | -14% | 0.13µM* | -3% | 2%
COC(=O)C1C2C=CC3(CN(Cc4cccs4)C(=O)C13)O2 (configuration not stated) | -7%[10 µM] | -6% | -8% | -10% | 1%
Clc1ccccc1-c1nc(N/N=C/c2cccnc2)c2ccccc2n1 | -83% | ? | 14µM* | ? | -33%
SMILES | HTT ATP protect | Lamin A splicing | HPGD inh | ALDH1A1 block | HTT aggregate
C[n+]1cc[nH]c1SCC(=O)c1ccc(Cl)cc1 | -31%[1.9 µM] | . | . | 19µM* | -2%[9.22 µM]
Nc1nc2cc(S(=O)(=O)NC3=NCCCCC3)ccc2s1 | 5%[10 µM] | . | . | . | -12%[9.22 µM]
COc1ccc(CCNc2oc(Cc3cccc4ccccc34)nc2C#N)cc1OC | -12%[0.074 µM] | ? | -28% | 7.1µM* | 13%
O=C(Nc1ccc(N2CCOCC2)cc1)c1ccc(S(=O)(=O)N2CCCCC2)cc1 | -5% | 2% | . | 0.11µM* | -7%
Cc1ccc2[nH]c(=O)c(CN(CCCN3CCOCC3)Cc3nnnn3C3CCCC3)cc2c1 | -8% | 8% | -3% | ? | 2%
Cc1cccc(N2CCN(C(=O)CN3CCOc4ccccc43)CC2C)c1 (configuration not stated) | -1% | 3% | 0% | ? | 10%
CC(Cl)C(=O)c1ccc2c(c1)CCN2C(=O)C1CC1 (configuration not stated) | -48% | . | . | 1.4µM* | -6%
Cc1cccc(-c2nsc(SCC(=O)NCC3CCCO3)n2)c1 (configuration not stated) | . | . | . | 20µM* | 10%
CCCCCCCCCCCCCCC(C(=O)O)C(O)(CC(=O)OC)C(=O)O (configuration not stated) | . | -19% | 16µM* | -2% | .
CC1CN(C(=O)COC(=O)c2ccc(N)c([N+](=O)[O-])c2)CC(C)O1 (configuration not stated) | ? | -4% | 28µM* | ? | 5%
O=c1c(-c2ccccc2)nc2cnc(N3CCOCC3)nc2n1CCc1ccccc1 | -7% | -8% | . | ? | .
Cc1ccc(-c2csc3ncnc(Oc4ccc5c(C)cc(=O)oc5c4)c23)cc1 | . | ? | ? | -1% | -2%
COc1ccc(C(=O)C2CCCN(C(=O)c3ccc4cc[nH]c4c3)C2)c(C)c1 (configuration not stated) | ? | 14%[46 µM] | . | ? | 1%[9.22 µM]
CCOc1ccc(S(=O)(=O)Nc2cc(S(=O)(=O)N(CC)CC)ccc2N2CCCC2)cc1 | 3%[10 µM] | 17% | -11% | 0.79µM* | -10%
O=C(O)[C@@H](O)[C@@H](O)[C@@H](O)[C@@H](O)c1nc2ccccc2s1 | 2%[10 µM] | . | 3.5µM* | 2%[13.5 µM] | .
CC(=O)c1ccc(NC(=S)Nc2cccc(S(=O)(=O)Nc3c(C)n(C)n(-c4ccccc4)c3=O)c2)cc1 | -40% | 1%[46 µM] | . | 25µM* | 7%
COc1cc([N+](=O)[O-])ccc1NC(=O)Oc1ccc(NC(C)=O)cc1 | -1%[10 µM] | . | . | . | -19%[9.22 µM]
CC(C)[C@H](Nc1ccc(S(=O)(=O)N2CCOCC2)cc1[N+](=O)[O-])C(=O)OCC(=O)N(C(C)C)C(C)C | -10%[10 µM] | ? | -17% | ? | 6%
Cc1[nH]n(-c2ccccc2)c(=O)c1/C=N/NC(=O)c1cccc([N+](=O)[O-])c1 | -64%[10 µM] | ? | -15% | 4% | 5.6µM*
CCCSc1nnc(-c2cnn(-c3ccccc3)c2-n2cccc2)n1C | -12% | 20% | 18µM* | ? | ?
CN(C)c1nc(-c2ccc3c(c2)OCO3)nc2ccccc12 | -103% | ? | . | -5% | .
O=C(O)CSc1cc(NS(=O)(=O)c2cccc([N+](=O)[O-])c2)c2ccccc2c1O | -31%[10 µM] | . | . | 3.5µM* | -12%[9.22 µM]
COc1ccc(N2C(=O)CC(Sc3nnc(-c4ccccc4)o3)C2=O)cc1 (configuration not stated) | -150% | 2% | 22µM* | 1.8µM* | 25µM*
O/N=C/c1ccc2cccc(O)c2n1 | -8%[10 µM] | . | . | . | -2%[9.22 µM]
Cc1cccc(N(CC(=O)NCc2ccccc2)C(=O)Cn2nnc(-c3ccc(C)o3)n2)c1 | 9%[10 µM] | -3% | -7% | -3% | -3%

Screening results from PubChem BioAssay.
